Records with an inconclusive call do not appear. A call without a number means that no potency is given here. Calls of active or inactive are those of the source. Calls come from the whole dose curve.
test: Cytotoxicity counterscreen for inhibitors of SARS-CoV-2 cell entry (AID 1645845); details: cell viability (SARS-CoV-2 entry assay cells); series mostly up to 57.1 µM; note: nearly all actives have a fitted effect of over 50% in size
Description: Assay Provider: Wei Zheng, Ph.D.
National Center for Advancing Translational Sciences, National Institute of Health, Rockville, MD.
SARS-CoV-2 spike protein, within the viral envelope, mediates viral attachment and infection of host cells. The SARS-CoV-2 spike protein specifically binds to the host receptor ACE2 (Angiotensin-converting enzyme 2). This interaction promotes endocytosis of the viral particle, additional events lead to viral-host cell membrane fusion and release of the viral contents, allowing viral replication.
While SARS-CoV-2 requires BSL-3 facilities for live virus work, pseudo-typed partices (PP) that incorporate SARS-CoV-2 spike proteins without replication elements could facilitate studies on viral entry mechanisms in a BSL-2 setting. This PP cell entry assay could also enable screening of small molecule compound libraries in BSL-2 setting to identify inhibitors of SARS-CoV-2 cell entry. To eliminate false positive compounds, ATP content cytotoxicity assay was screened in the same cell line.
SEQUENCE No. (e.g., 1, 2, 3, etc.); […] (e.g., Cells, Incubation, Reagent, etc.); VALUE and DESCRIPTION.
1. Cells. Seed 1500 HEK293-ACE2 cells (Expi293F with stable expression of human ACE2) in 2 uL/well media (DMEM, 10% FBS, 1x L-glutamine, 1x Pen/Strep, 1 ug/ml puromycin) in white 1536-well assay plates (Greiner #782073).
2. Incubation. Incubate at 37 C with 5% CO2 overnight (~16 h).
3. Compounds. Dispense 23 nL/well compounds in DMSO via pin transfer.
4. Incubation. Incubate for 1 h at 37C 5% CO2.
5. Reagent. Dispense 2 uL/well of media (DMEM, 10% FBS, 1x L-glutamine, 1x Pen/Strep, 1 ug/ml puromycin).
6. Incubation. Incubate at for 48h at 37C 5% CO2
7. Reagent. Dispense 4 uL/well of ATPLite 1step luminescence assay reagent (PerkinElmer #6016739).
8. Incubation. Incubate for 15 min at room temperature.
9. Detection. Read luminescence signal (Viewlux plate reader, PerkinElmer). Data was normalized with wells containing cells as 100%, and wells without cells (media only control) as 0%.
Potency is the fitted concentration of half-maximal effect.

**Q.** For `CCn1c(C(=O)N(C2CC2)C2CC2)cc2c3c(ncn3C)c(Nc3cc(C)n(C)n3)nc21`, which Potency is on record?
**A.** The Potency was “inactive”.

**Q.** For `Cc1cc(O)c2c(c1)O[C@@]1(C)CC[C@H]3C(C)(C)CCCC34CO[C@@H]2[C@H]41` (stereo not given in full), which Potency is on record?
**A.** Its Potency is “inactive”.

**Q.** For `COc1cc(C[C@@H](CO)[C@H](CO)Cc2ccc(O)c(OC)c2)ccc1O`, which Potency is on record?
**A.** The Potency was “inactive”.

**Q.** For `O=C1C[C@@H](c2ccc(O)cc2)Oc2cc(O)cc(O)c21`, which Potency is on record?
**A.** Its Potency is “inactive”.

**Q.** Which Potency does the source give for `CC(C)(O)CCc1ccc(OCc2cc(-c3cccc(OC(F)F)c3)c3ncccc3c2)cc1` here?
**A.** The Potency was “inactive”.

**Q.** With `CNc1nc(Nc2ccc(C(=O)N3CCOCC3)cc2OC)ncc1Cl` as the compound, how does the Potency read?
**A.** Its Potency is “inactive”.

**Q.** Which Potency does the source give for `Cn1c(=O)c(Oc2ccc(F)cc2F)cc2cnc(NC3CCOCC3)nc21` here?
**A.** The Potency was “inactive”.

**Q.** For `O=C(CCCCCCC(=O)Nc1ccc([C@H]2O[C@@H](CSc3nc(-c4ccccc4)c(-c4ccccc4)o3)C[C@@H](c3ccc(CO)cc3)O2)cc1)NO`, which outcome is on record?
**A.** Its outcome is “inactive [at 11.3 µM]”.

**Q.** For `CCOC(=O)C1=C(N)Oc2ccc(Br)cc2C1C(C#N)C(=O)OCC` (stereo not given), which Potency is on record?
**A.** Its Potency is “inactive”.

**Q.** For `CN[C@@H](C)[C@H]1[C@H](O)C[C@@]2(C)[C@@H]3CC[C@H]4C(C)(C)[C@@H](NC)CC[C@@]45C[C@@]35CC[C@]12C`, which outcome is on record?
**A.** Its outcome is “inactive [at 11.3 µM]”.

**Q.** For `O=C1CCC[C@@H]2[C@H]3CCC[N+]4([O-])CCC[C@@H](CN12)[C@@H]34` (stereo not given in full), which Potency is on record?
**A.** The Potency was “inactive”.

**Q.** With `c1cc(OCCN2CCCCC2)cc(-c2n[nH]c3ccc(-c4ncn[nH]4)cc23)c1` as the compound, how does the Potency read?
**A.** Its Potency is “inactive”.

**Q.** With `CCCCCCCCCCCCCCCCCCCCCCO` as the compound, how does the Potency read?
**A.** Its Potency is “inactive”.

**Q.** Which Potency does the source give for `C[C@H](O)[C@@H]1C(=O)N2C(C(=O)O)=C(S[C@@H]3CN[C@H](CNS(N)(=O)=O)C3)[C@@H](C)[C@@H]12` here?
**A.** The Potency was “inactive”.

**Q.** For `CNC(=O)c1c(F)cccc1Nc1nc(Nc2cc3c(cc2OC)CCN3C(=O)CN(C)C)nc2[nH]ccc12`, which Potency is on record?
**A.** The Potency was “inactive”.

**Q.** With `O=C1NC(=O)/C(=C/c2ccc3nccnc3c2)S1` as the compound, how does the Potency read?
**A.** Its Potency is “inactive”.

**Q.** For `Clc1ccc(COC(Cn2ccnc2)c2ccc(Cl)cc2Cl)c(Cl)c1` (stereo not given), which Potency is on record?
**A.** The Potency was “inactive”.

**Q.** For `C=C1C(=O)OC(CCCCCCCC)C1C(=O)O` (stereo not given), which Potency is on record?
**A.** Its Potency is “inactive”.

**Q.** With `CCOc1ccccc1N=Nc1c(C)[nH]n(-c2nc(-c3ccccc3)cs2)c1=O` as the compound, how does the Potency read?
**A.** Its Potency is “inactive”.

**Q.** Which Potency does the source give for `CN[C@@H](C)C(=O)N[C@H]1CN(C(=O)CC(C)C)CC[C@H]2CC[C@@H](C(=O)NC(c3ccccc3)c3ccccc3)N2C1=O` here?
**A.** Its Potency is “inactive”.

**Q.** For `CC(C)Oc1ccc(C(=O)N[C@H](CNC(=O)CN(C)C)Cc2ccc(-c3cn4cccc([C@H](C)O)c4n3)cc2)cc1Cl`, which Potency is on record?
**A.** The Potency was “inactive”.

**Q.** Which Potency does the source give for `COC(=O)[C@H](CCCN=C(N)N)NS(=O)(=O)c1ccc(C)cc1` here?
**A.** Its Potency is “inactive”.

**Q.** Which Potency does the source give for `OCCN(CCO)CCO` here?
**A.** The Potency was “inactive”.

**Q.** For `COc1cc(C(C)C)c2c(c1)S(=O)(=O)N(COc1cc(=O)n3cccc(OCCN4CCCCC4)c3n1)C2=O`, which Potency is on record?
**A.** Its Potency is “inactive”.

**Q.** Which Potency does the source give for `COc1cc(F)c(C(C)C)cc1-c1ccc(C(F)(F)F)cc1CN1C(=O)O[C@H](c2cc(C(F)(F)F)cc(C(F)(F)F)c2)[C@@H]1C` here?
**A.** Its Potency is “inactive”.

**Q.** With `COc1ccc2c(c1OC)C(=O)OC2[C@H]1c2c(cc3c(c2OC)OCO3)CCN1C` (stereo not given in full) as the compound, how does the Potency read?
**A.** The Potency was “inactive”.

**Q.** For `O=C(O)Cn1nnc(-c2cc(N3CCC(Oc4cc(F)ccc4Br)CC3)no2)n1`, which Potency is on record?
**A.** The Potency was 3.55 µM (active).

**Q.** With `CCOC(=O)N1c2ccc(C(F)(F)F)cc2[C@@H](N(Cc2cc(C(F)(F)F)cc(C(F)(F)F)c2)C(=O)OC)C[C@H]1CC` as the compound, how does the Potency read?
**A.** Its Potency is “inactive”.

**Q.** For `CCN(CC)CCCC(C)Nc1nc(C)cc(Nc2ccc3nc(C)cc(N)c3c2)n1` (stereo not given), which Potency is on record?
**A.** The Potency was “inactive”.

**Q.** For `c1cc(N[C@@H]2CCNC2)nc(-c2cnc3ccc(-c4cn[nH]c4)cn23)c1`, which Potency is on record?
**A.** Its Potency is 31.6 µM (active).

**Q.** With `CO[C@@H]1C(N(C)C(=O)c2ccccc2)C[C@H]2O[C@]1(C)n1c3ccccc3c3c4c(c5c6ccccc6n2c5c31)C(=O)NC4=O` (stereo not given in full) as the compound, how does the Potency read?
**A.** The Potency was “inactive”.

**Q.** Which Potency does the source give for `O=c1cc(N2CCOCC2)oc2c(-c3ccccc3)cccc12` here?
**A.** The Potency was “inactive”.

**Q.** For `COc1ccc2cc(OCC3(C(=O)O)CN(C(=O)c4ccc(F)cc4)C3)ccc2c1`, which Potency is on record?
**A.** The Potency was “inactive”.

**Q.** For `Cc1ccc2nc(NC(=O)CSc3nc4c(c(=O)n3-c3ccccc3)SCC4)sc2c1`, which Potency is on record?
**A.** The Potency was “inactive”.

**Q.** Which Potency does the source give for `OC(CCN1CCCCC1)(c1ccccc1)C1CCCCC1` (stereo not given) here?
**A.** Its Potency is “inactive”.

**Q.** Which Potency does the source give for `Cn1nccc1Nc1nccc(-c2ccn([C@H](CO)c3ccc(Cl)c(F)c3)c(=O)c2)n1` here?
**A.** The Potency was 11.2 µM (active).

**Q.** Which Potency does the source give for `Cc1ncc(OC[C@@]2(c3cccc(F)c3)C[C@H]2C(=O)Nc2ccc(F)cn2)c(C)n1` here?
**A.** The Potency was “inactive”.

**Q.** With `CC(C)NC[C@@H](O)COc1cccc2ccccc12` as the compound, how does the Potency read?
**A.** The Potency was “inactive”.

**Q.** With `O=C(O)C1(Cc2cccc(Nc3nccs3)n2)CCC(Oc2cccc(Cl)c2F)CC1` (stereo not given) as the compound, how does the Potency read?
**A.** The Potency was “inactive”.

**Q.** With `CCCn1c(=O)c2[nH]c(-c3cnn(Cc4cccc(C(F)(F)F)c4)c3)nc2n(CC)c1=O` as the compound, how does the Potency read?
**A.** The Potency was “inactive”.

Reference: PubChem BioAssay (NCATS)
